Among the data in PubChem BioAssay (NCI) are growth values, retold here.

The panel holds about 83,000 compounds, 20% with a hit somewhere; the sample as a whole holds those more often.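 Percent growth is the endpoint: 0 to 100 indicates growth inhibition (40 means 60% inhibition), 0 means no net growth, and negative values indicate cell death.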 A number with no mark means an inactive call. Active and inactive are the calls of the source.

The experiment deals with OVCAR-4 ovarian. As to the kind of experiment: NCI-60 one-dose screen, 48 h (100 = growth as untreated, 0 = no growth, -100 = all killed). To be noted: 10 µM unless noted. The protocol:
Growth inhibition of the OVCAR-4 human tumor cell line is measured as a screen for anti-cancer activity. Cells are grown in 96 well plates and exposed to the test compound for 48 hours. Compounds are tested at a single concentration, which is 10^-5 M for most compounds. The reported endpoint is percent growth (GI% or GIPRCNT), where numbers from 0 - 100% represent growth inhibition, and numbers from -100% - 0 represent cell death. For example, a value of 40 represents 60% growth inhibition. A value of 0 means no net growth occurred over the course of the experiment. A value of -40 indicates 40% of cells at the beginning of the experiment died by the end of the experiment. A value of -100 means all cells are dead at the end of the experiment.
NCI-60 Human Tumor Cell Lines Screen was performed using the standard one-dose NCI protocol, which is described in more detail at https://dtp.cancer.gov/discovery_development/nci-60/default.htm.
Compounds with GIPRCNT values below 10 were considered active. Activity score was based on GIPRCNT using the following formula: […]
Score is 0 for GIPRCNT values of 100 or above, 50 for GIPRCNT values of 0, and 100 for GIPRCNT values of -100.
Consider `CCCCCCCCCCCCCCCCCC(=O)OCCCCCCCCCCCCC`, for which the growth is 113%.

Turning to `COc1ccc(C(=O)C(CN(C)C)c2ccc(OC)cc2)cc1` (stereo not given), the growth is 73.1%.

As to `O=C(Nc1ccc([N+](=O)[O-])cc1)c1cc2ccccc2cc1O`, the growth was 1.96% (active).

As to `CC(=O)Oc1c(Cl)c(Cl)c(Cl)c(Cl)c1Cl`, the growth is 90.3%.

As to `O=C(Nc1ccccc1)c1cc2ccccc2s1`, the growth was 60%.

For `CCN(CC)CCNC(=O)C(F)(F)C(F)(F)C(F)(F)F`, the growth was 112%.

In the case of `Cc1cc(N)cc(C)c1-c1c(Br)cc(N)cc1Br`, the growth was 61.9%.

Regarding `Cc1[nH]c2ccccc2c1C1=CC(=O)C=CC1=O`, the growth was 85.6%.

Regarding `CCN(CC)c1ccc(/C=C2/NC(=O)NC2=O)cc1`, the growth is 77%.

`C=CCCCCOc1cccc(/C=C2\N=C3SCCCN3C2=O)c1`: the growth was 87.6%.

As for `O=[N+]([O-])c1ccc(N/N=C/c2ccccc2O)nc1`, the growth is 39.3%.

In the case of `C=C(C)[C@@H]1CC[C@]2(C(=O)NS(=O)(=O)c3ccccc3)CC[C@]3(C)[C@H](CC[C@@H]4[C@@]5(C)CC[C@H](OC(=O)NS(=O)(=O)c6ccccc6)C(C)(C)[C@@H]5CC[C@]43C)[C@@H]12`, the growth is 38.1%.

For the molecule `CCOC(=O)c1ccc2c(c1)[n+](=O)c(C(=O)c1ccc3ccccc3c1)c(C(F)(F)F)n2[O-]`, the growth is -65.8% (active).

As to `Cc1csc(N/N=C/c2ccncc2)n1`, the growth is 116%.

`COc1ccc(/C=C(\C#N)c2cc(OC)c(OC)c(OC)c2)cc1`: the growth is 35.4%.

`COc1cc2ccc(C(C)=O)cc2cc1OC`: the growth is 120%.

On to `Cc1ccncc1NC=O`, for which the growth was 108%.

Take `COc1cc(/C=N/NC(=O)Cn2c(-c3ccc(C)o3)nc3ccccc32)ccc1OCc1ccccc1`: the growth is 90%.

Consider `CCCCCCCC/C=C/CCCCCCCC1=NC(C)(C)CN1c1ccccc1`, for which the growth was 80.2%.

Take `COC(=O)c1ccc2c(c1)nc(-c1ccc(Cl)cc1)n2-c1cc(C(C)(C)C)[nH]n1`: the growth was 81.4%.

In the case of `COc1cc(/C=C/c2cc(/C=C/c3ccc(O)c(OC)c3)n(C(=O)c3ccccc3Br)n2)ccc1O`, the growth was 49.8%.

Turning to `COc1cc(Nc2ncccc2/C=C/C(=O)c2cc(OC)c(OC)c(OC)c2)cc(OC)c1OC`, the growth was 83.1%.

As for `CC(C)CC1NC(=O)C(CC(C)C)N(CO)C1=O` (stereo not given), the growth was 113%.

Consider `CC(=O)O[C@H]1CC[C@]2(C)[C@H]3CC=C4[C@@H]5CC(C)(C)CC[C@]5(C(=O)OCC(COC(=O)C(Cl)Cl)(COC(=O)C(Cl)Cl)NC(=O)C(Cl)Cl)CC[C@@]4(C)[C@]3(C)CC[C@H]2C1(C)C`, for which the growth was 67.6%.

With `COc1ccccc1CNCCCN1C(=O)c2ccc3c4c(ccc(c24)C1=O)C(=O)N(CCCOCCCCOCCCN)C3=O`, the growth is -97.1% (active).

Regarding `CO[C@H](C(=O)[C@@H](O)[C@@H](C)O)[C@@H]1Cc2cc3cc(O[C@H]4C[C@@H](O[C@H]5C[C@@H](O)[C@H](O)C(C)O5)[C@H](O)C(C)O4)c(C)c(O)c3c(O)c2C(=O)[C@H]1O[C@H]1C[C@@H](O[C@H]2C[C@@H](O[C@H]3C[C@](C)(O)C(=O)C(C)O3)[C@@H](O)C(C)O2)[C@H](O)C(C)O1` (stereo not given in full), the growth is 8.45% (active).

`OC(COCc1ccccc1)COCc1ccccc1`: the growth is 107%.

For `C=C(COC(C)=O)[C@H]1CC/C(C)=C/CC/C(C)=C/CC[C@@]2(C)O[C@H]2C1`, the growth is 115%.

For the molecule `CCCCc1nc(Cl)c(C2CC(c3ccc(S(N)(=O)=O)cc3)=NN2c2cc(Cl)cc(Cl)c2)[nH]1` (stereo not given), the growth is 51.4%.

Consider `C/C(=N\NC(=O)CSc1nc2ccccc2c(=O)n1CCc1ccc(S(N)(=O)=O)cc1)c1ccc(Br)cc1`, for which the growth was 71.3%.

For the molecule `CS(=O)(=O)c1ccc(C(=O)N/N=C/c2cccc3ccccc23)cc1`, the growth is 113%.

As for `Cn1c(-c2ccccc2)cc(=O)n1-c1ccccc1`, the growth was 103%.

Consider `N=C(N)c1ccc(-c2ccc(-c3ccco3)o2)cc1F`, for which the growth was 42%.

Consider `CCOC(=O)Nc1ccc2nc(Sc3ccc(Cl)cc3)sc2c1`, for which the growth was 50.3%.

For the molecule `S=C(S)Oc1cccc2cccnc12`, the growth is 92.2%.

Regarding `CCOC(OCC)c1cnc2nc(NC(C)=O)[nH]c(=O)c2n1`, the growth is 107%.

Consider `O=C(N/N=C/c1ccc([N+](=O)[O-])cc1)c1ccccc1Nc1ccnc(C(F)(F)F)c1`, for which the growth was 61.1%.

Take `C=C1C(=O)O[C@H]2[C@H]1CC/C(COC(=O)NCc1[nH]nc3ccccc13)=C\CC[C@@]1(C)O[C@@H]21`: the growth was 67.9%.

For `CCCCCN(CCCCC)C(=O)C(CCC(=O)O)NC(=O)c1ccc(Cl)c(Cl)c1` (stereo not given), the growth is 115%.

With `CCC1=CC2CN(C1)Cc1c([nH]c3ccccc13)[C@@](C(=O)OC)(c1cc3c(cc1OC)N(C)[C@H]1[C@@](O)(C(=O)OC)[C@H](OC(C)=O)[C@]4(CC)C=CCN5CC[C@]31[C@@H]54)C2` (stereo not given in full), the growth was 29.6%.
